# Data published in the supplement of paper PMC6555819.
# Tests used:
# Test in all cases: PBM binding z-score (relative to random genomic background probes); higher = stronger binding; sequences stand for … in GC…GCGATTGACAGCGTAGAATGAAGG
# [1] = tested on: PPARg:RXRa DBDmut IVT, anti-RXR (DBD mutation: RXRa K156A/R161A, NR concentration 270 nM, RXRa partner concentration 90 nM)
# Summary of the method: (§1)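 Ligand-free nuclear receptor dimers were applied to custom Agilent 4×180K protein-binding microarrays whose double-stranded probes carried direct-repeat seeds, single-nucleotide variants, half-site ablations and random human genomic background sequences in 34-nt variable regions. Incubation lasted 1 h. Binding z-scores were computed against the random background probes from regression-normalized fluorescence.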
# [2] = tested on: PPARg:RXRa IVT, anti-PPARg (NR concentration 270 nM, RXRa partner concentration 90 nM)
# Summary of the method: as §1
# [3] = tested on: PPARg DBDmut:RXRa IVT, anti-PPARg (DBD mutation: PPARg1 K132A/R137A, NR concentration 270 nM, RXRa partner concentration 90 nM)
# Summary of the method: as §1
# [4] = tested on: PPARg DBDmut IVT, anti-PPARg (DBD mutation: PPARg1 K132A/R137A, NR concentration 270 nM)
# Summary of the method: as §1
# [5] = tested on: PPARg homodimer (NR concentration 180 nM)
# Summary of the method: as §1
# [6] = tested on: PXR:RXRa (NR concentration 270 nM, RXRa partner concentration 90 nM)
# Summary of the method: as §1
# [7] = tested on: PXR homodimer (NR concentration 270 nM)
# Summary of the method: as §1
# [8] = tested on: RARa:RXR (NR concentration 270 nM, RXRa partner concentration 90 nM)
# Summary of the method: as §1
# [9] = tested on: RARa homodimer (NR concentration 270 nM)
# Summary of the method: as §1
# [10] = tested on: RARb:RXRa (NR concentration 270 nM, RXRa partner concentration 90 nM)
# Summary of the method: as §1
# [11] = tested on: RARb homodimer (NR concentration 270 nM)
# Summary of the method: as §1
# [12] = tested on: RARg:RXRa (NR concentration 270 nM, RXRa partner concentration 90 nM)
# Summary of the method: as §1
# [13] = tested on: RARg homodimer (NR concentration 270 nM)
# Summary of the method: as §1
# [14] = tested on: RXRa DBDmut IVT, anti-RXR (DBD mutation: RXRa K156A/R161A, NR concentration 90 nM)
# Summary of the method: as §1
# [15] = tested on: RXRa homodimer (NR concentration 180 nM)
# Summary of the method: as §1
# [16] = tested on: THRa:RXRa (NR concentration 90 nM, RXRa partner concentration 90 nM)
# Summary of the method: as §1
# [17] = tested on: THRa homodimer (NR concentration 90 nM)
# Summary of the method: as §1
# [18] = tested on: VDR:RXRa (NR concentration 270 nM, RXRa partner concentration 90 nM)
# Summary of the method: as §1
# [19] = tested on: VDR homodimer (NR concentration 270 nM)
# Summary of the method: as §1
Sequence,PBM binding z-score [1],PBM binding z-score [2],PBM binding z-score [3],PBM binding z-score [4],PBM binding z-score [5],PBM binding z-score [6],PBM binding z-score [7],PBM binding z-score [8],PBM binding z-score [9],PBM binding z-score [10],PBM binding z-score [11],PBM binding z-score [12],PBM binding z-score [13],PBM binding z-score [14],PBM binding z-score [15],PBM binding z-score [16],PBM binding z-score [17],PBM binding z-score [18],PBM binding z-score [19]
TCTATTAGTTGATTACGGCAACCGAAACAGCGGA,2.26,0.246,1.27,1.25,1.11,0.471,0.751,0.595,1.59,0.331,-0.0417,0.252,0.426,1.38,0.521,0.122,0.312,0.738,0.575
ATATGTACGTTACATCCGGGTCATTCAGGCTATG,1.16,1.97,2.06,2.28,1.34,3.1,3.05,3.04,0.866,1.56,2.41,1.61,1.24,1.2,2.07,3.14,2.93,3.54,2.95
CCGACTGGGGCAAGGTTGCCATAACGCACAGCCA,2.66,2.53,-0.344,-1.02,0.0482,-0.535,-0.379,-0.46,-0.394,0.641,0.376,0.327,0.556,-0.586,0.107,0.0473,-0.389,-0.351,-0.526
CAAACTAGGTCAAGGTAAAAGTCGGTTTGTGCCA,8.78,8.76,1.41,0.73,1.61,1.54,-0.0973,2.24,0.604,4.42,3.47,3.84,5.09,1.52,2.93,3.03,1.49,1.79,0.742
ACTGGTTGGTCAGCTGAGGTCACACACAATTCGG,0.671,2.22,1.22,0.402,3.12,5.37,2.47,4.61,1.92,3.73,4.63,4.08,4.57,1.23,4.2,5.13,5.73,4.57,4.2
ATATGTAGGTTAAGGGTTATTCAGGTTGGTTCGC,7.57,7.51,3.47,3.04,2.78,2.84,1.6,2.88,2.39,1.88,1.91,2.11,1.34,0.963,2.75,2.37,1.52,3.27,1.83
CCTGCTAGGTCATGATCAGCTAATCTACAGTATG,4.52,3.32,0.5,0.49,0.98,1.19,-0.328,2.08,0.216,3.7,2.57,3.89,4.57,1.65,2.85,2.75,0.661,1.41,0.00806
CGAACGATGGCATGAGTTGATAGCAAATGCCGAT,-0.534,-0.676,-0.379,-0.0268,0.126,-0.184,-0.0321,-0.0116,-0.0736,-0.391,-0.482,-0.189,-0.00968,0.0712,0.135,-0.2,-0.806,-0.111,0.233
ACAGACAGGTGAGTGAACGTAACTCAGCTGGACG,0.689,0.457,0.319,-1.39,-0.743,-0.554,-0.547,-0.741,-0.186,0.247,-0.371,-0.0638,0.417,-0.336,0.275,-0.437,-0.967,-0.318,-0.683
ACTGGCAGGCCAAGTTTGGGTCACTCAAACAAAG,-0.444,0.61,-1.01,-1.29,0.0864,0.677,-0.347,1.4,-0.396,1.74,2.35,2.51,1.97,-0.557,0.925,2.56,1.14,0.456,-0.0755
TCCTGTAGATCAACAGGAGGTTAAGAAAGATCGA,0.771,0.245,-0.0559,0.308,0.0427,0.654,-0.17,1.02,-0.715,0.535,0.374,0.894,0.158,-0.0672,0.88,0.931,-0.958,0.266,-0.104
ATATGTAGGTTATCGGGTCACTCAGTTTGCGCAT,7.7,7.75,1.5,2.23,3.69,3.61,4.7,3.72,1.9,2.68,3.37,3.31,3.06,1.56,3.33,3.59,3.18,5,2.36
GCTATTAGTTGAAAGGGCAACCAAATGATTCTCG,0.461,1.15,0.444,0.602,0.903,0.803,0.104,1.48,0.766,2.13,2.12,1.54,1.36,1,1.26,0.682,-0.397,0.604,0.22
GATACAGGGTCAGCTAGAAGCCAGAGTATGGAAA,1.32,2.21,-0.0163,-0.227,2.08,1.64,0.0123,2.84,-0.0258,3.78,2.56,4.59,4.35,1.28,4.19,2.53,0.406,2.11,0.338
ACTATTAGTTGAGACGAGGGCGACCGATAGGTTG,0.0234,-0.184,0.772,0.784,0.303,0.205,0.117,0.144,0.456,0.332,0.339,0.187,0.419,0.572,0.161,1.23,-0.4,0.133,0.337
